From PubChem BioAssay (NCATS)
Activity calls are given as the source filed them. Calls come from the whole dose curve; as a rule, active = well fitted activation curve with a large enough effect; inconclusive = small, poorly fitted or top-dose-only effect; inactive = no such curve, though single readings can be large or run the other way.

Target: Cytochrome P450 3A4 (Homo sapiens) (UniProt P08684)
Assay: qHTS Assay for Activators of Cytochrome P450 3A4 (AID 885); note: nearly all actives have a fitted effect of over 65% in size
Details: recombinant CYP3A4, Luciferin-PPXE luminescence, 60 min; series mostly up to 57.1 µM; activity change, positive = activation: at the top concentration
Summary of the method: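 Signal was normalized against complete inhibition by 57 uM ketoconazole. The reaction used 20nM CYP3A4 with 25uM Luciferin-PPXE, 10-min compound preincubation and a 60-min NADPH-supported step at RT.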

Sequence of Cytochrome P450 3A4 (Homo sapiens) (P08684 whole entry, looked up): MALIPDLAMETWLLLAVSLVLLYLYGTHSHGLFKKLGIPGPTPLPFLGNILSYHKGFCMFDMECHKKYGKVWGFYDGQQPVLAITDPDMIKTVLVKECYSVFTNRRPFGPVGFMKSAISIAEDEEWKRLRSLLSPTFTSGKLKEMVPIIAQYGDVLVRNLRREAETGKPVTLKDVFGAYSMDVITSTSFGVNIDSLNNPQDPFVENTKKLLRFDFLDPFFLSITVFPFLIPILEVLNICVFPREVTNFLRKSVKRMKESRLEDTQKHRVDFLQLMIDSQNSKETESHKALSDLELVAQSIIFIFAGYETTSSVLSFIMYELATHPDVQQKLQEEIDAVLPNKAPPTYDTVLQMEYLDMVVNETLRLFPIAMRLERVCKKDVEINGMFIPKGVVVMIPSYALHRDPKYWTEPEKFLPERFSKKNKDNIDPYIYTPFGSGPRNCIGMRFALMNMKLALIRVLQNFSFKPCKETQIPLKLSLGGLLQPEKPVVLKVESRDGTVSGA

Activity change, positive = activation, inactive:
CO[C@@H]1COC(=O)C/C=C\[C@@H](C)COC(=O)[C@H](COCc2ccccc2)NC(=O)C/C=C\[C@H]1C -56.3% [at 11.4 µM]
CO/N=C1/c2cc(OC)ccc2O[C@@H](c2cccc(OC)c2)[C@H]1O -52.8% [at 11.4 µM]
COc1ccc(COC(=O)N/N=C2/C[C@@H](O)[C@@H](O)[C@@H]3[C@@H]4C(=O)N([C@@H](C)c5ccccc5)C(=O)[C@H]4CC[C@H]23)cc1 -54.4% [at 11.4 µM]
COC(=O)[C@@H]1C[C@H]2CC[C@H](O)C[C@H]2N1Cc1ccc(C(F)(F)F)cc1 -52.4%
N#Cc1ccc(C23CC4(C2)[C@H](CN(CC2CCCCC2)[C@@H]4c2ccccc2)C3c2ccc(C(F)(F)F)cc2)cc1 (stereo not given in full) -55.3%
N#Cc1ccc(C23CC4(C2)[C@H](CN(Cc2ccc(-c5ccccc5)cc2)[C@@H]4c2ccccc2)C3c2ccccc2)cc1 (stereo not given in full) -39%
COc1cccc([C@H](O)Cn2cc(-c3cccc(CON=C(C)C)c3)nn2)c1 -43.8% [at 11.4 µM]
Cn1c(N)c(C(=O)COC(=O)c2cc(C(F)(F)F)nc3ccccc23)c(=O)n(Cc2ccccc2)c1=O -46.7%
COc1ccc(O[C@H]2C=C[C@@H](c3ccccc3)O[C@H]2CO/N=C(/C)CCC(=O)OC[C@@H]2O[C@H](C#Cc3ccccc3)C=C[C@@H]2Oc2ccc(C)cc2)cc1 -52.7% [at 11.4 µM]
CC1(C)CC[C@]2(C(=O)O)CC[C@]3(C)C(=CCC4[C@@]5(C)CC[C@H](O)C(C)(C)C5[C@H](O)C[C@]43C)C2C1 (stereo not given in full) -40.6%
